In paper PMC7862700, “An all-to-all approach to the identification of sequence-specific readers for epigenetic DNA modifications on cytosine”:

Key:
Assay in all cases: DAPPL (digital affinity profiling via proximity ligation, sequencing); 10 mM Tris-HCl pH 7.5, 50 mM NaCl, 1 mM DTT, 4% glycerol, room temperature, 30 min; GST-TFs on glutathione beads, 16-mer random dsDNA library, 0.1% formaldehyde crosslink after washing; high values mean tight binding
Conditions in all cases: protein: recombinant; tags: N-terminal GST; dsDNA, one strand shown
FLI1 = target: T1, FLI1 (Homo sapiens, UniProt Q01543 1-452)
T1 sequence: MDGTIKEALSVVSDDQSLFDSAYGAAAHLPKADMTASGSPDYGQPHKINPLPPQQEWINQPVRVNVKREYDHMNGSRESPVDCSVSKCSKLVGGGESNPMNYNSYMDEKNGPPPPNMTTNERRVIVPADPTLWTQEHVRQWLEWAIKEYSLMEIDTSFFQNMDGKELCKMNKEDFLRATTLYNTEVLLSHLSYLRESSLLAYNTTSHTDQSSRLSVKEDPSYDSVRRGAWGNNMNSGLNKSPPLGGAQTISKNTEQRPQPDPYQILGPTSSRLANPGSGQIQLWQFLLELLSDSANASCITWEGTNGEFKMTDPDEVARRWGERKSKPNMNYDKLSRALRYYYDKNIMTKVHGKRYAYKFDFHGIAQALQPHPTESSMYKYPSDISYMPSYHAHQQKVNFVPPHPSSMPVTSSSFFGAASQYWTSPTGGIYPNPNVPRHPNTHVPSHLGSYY
Method in brief: (§1)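 Human transcription factors fused to GST were expressed in yeast, captured on glutathione beads, given DNA barcodes and pooled with a GST-only negative control. Pools were incubated with 200 nmole of a 16-mer random double-stranded DNA library in Tris/NaCl/DTT/glycerol buffer at room temperature for 30 min. They were then washed, crosslinked with 0.1% formaldehyde, proximity-ligated (BsaI/T4 ligase, 1 h, 37 °C), PCR-amplified and sequenced on an Illumina NextSeq500. Binding signal is each 6-mer's read frequency for a factor divided by its frequency for the GST control.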

ELK1 = target: T2, ELK1 (Homo sapiens, UniProt P19419 1-428)
T2 sequence: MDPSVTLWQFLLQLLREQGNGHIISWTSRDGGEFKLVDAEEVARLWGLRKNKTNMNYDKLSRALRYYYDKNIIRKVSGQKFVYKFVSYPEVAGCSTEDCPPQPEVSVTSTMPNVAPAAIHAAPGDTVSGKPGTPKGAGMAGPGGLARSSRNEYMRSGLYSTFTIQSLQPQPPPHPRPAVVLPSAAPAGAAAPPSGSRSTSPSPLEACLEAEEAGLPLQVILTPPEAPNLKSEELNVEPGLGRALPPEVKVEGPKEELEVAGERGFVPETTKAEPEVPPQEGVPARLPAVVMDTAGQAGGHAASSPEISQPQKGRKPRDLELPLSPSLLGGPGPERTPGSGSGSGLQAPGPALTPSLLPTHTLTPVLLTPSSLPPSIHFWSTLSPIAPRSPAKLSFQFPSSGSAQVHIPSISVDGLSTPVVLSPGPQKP
Method in brief: as §1

GABPA = target: T3, GABPA (Homo sapiens, UniProt Q06546 1-454)
T3 sequence: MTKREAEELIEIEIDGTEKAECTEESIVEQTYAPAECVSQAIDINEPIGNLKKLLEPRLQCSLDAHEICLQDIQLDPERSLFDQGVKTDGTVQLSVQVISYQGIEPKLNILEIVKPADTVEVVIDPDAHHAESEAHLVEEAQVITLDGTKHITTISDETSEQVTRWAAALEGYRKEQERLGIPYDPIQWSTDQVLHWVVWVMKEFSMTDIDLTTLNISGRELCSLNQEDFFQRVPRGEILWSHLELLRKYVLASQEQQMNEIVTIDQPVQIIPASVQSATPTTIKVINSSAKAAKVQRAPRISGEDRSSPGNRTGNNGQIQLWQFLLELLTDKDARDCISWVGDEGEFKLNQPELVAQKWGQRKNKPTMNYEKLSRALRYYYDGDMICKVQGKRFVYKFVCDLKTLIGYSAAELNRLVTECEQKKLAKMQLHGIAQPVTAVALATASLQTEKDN
Method in brief: as §1

ERG = target: T4, ERG (Homo sapiens, UniProt P11308 1-479)
T4 sequence: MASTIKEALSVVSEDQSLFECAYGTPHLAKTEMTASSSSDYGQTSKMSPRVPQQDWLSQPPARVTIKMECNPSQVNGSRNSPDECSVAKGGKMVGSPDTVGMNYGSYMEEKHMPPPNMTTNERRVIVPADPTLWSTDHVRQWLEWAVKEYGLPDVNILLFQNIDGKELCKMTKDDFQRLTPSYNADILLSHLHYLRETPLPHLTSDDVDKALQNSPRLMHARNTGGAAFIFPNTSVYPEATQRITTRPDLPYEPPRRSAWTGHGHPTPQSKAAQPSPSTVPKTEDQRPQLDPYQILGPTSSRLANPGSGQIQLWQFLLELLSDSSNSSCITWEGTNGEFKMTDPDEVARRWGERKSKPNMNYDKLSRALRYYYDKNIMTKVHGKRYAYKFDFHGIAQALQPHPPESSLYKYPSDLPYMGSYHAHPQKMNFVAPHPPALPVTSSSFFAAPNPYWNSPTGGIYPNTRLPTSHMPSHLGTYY
Method in brief: as §1

ELF1 = ELF1 (Homo sapiens, UniProt P32519 1-619)
Sequence of ELF1 (P32519 whole entry): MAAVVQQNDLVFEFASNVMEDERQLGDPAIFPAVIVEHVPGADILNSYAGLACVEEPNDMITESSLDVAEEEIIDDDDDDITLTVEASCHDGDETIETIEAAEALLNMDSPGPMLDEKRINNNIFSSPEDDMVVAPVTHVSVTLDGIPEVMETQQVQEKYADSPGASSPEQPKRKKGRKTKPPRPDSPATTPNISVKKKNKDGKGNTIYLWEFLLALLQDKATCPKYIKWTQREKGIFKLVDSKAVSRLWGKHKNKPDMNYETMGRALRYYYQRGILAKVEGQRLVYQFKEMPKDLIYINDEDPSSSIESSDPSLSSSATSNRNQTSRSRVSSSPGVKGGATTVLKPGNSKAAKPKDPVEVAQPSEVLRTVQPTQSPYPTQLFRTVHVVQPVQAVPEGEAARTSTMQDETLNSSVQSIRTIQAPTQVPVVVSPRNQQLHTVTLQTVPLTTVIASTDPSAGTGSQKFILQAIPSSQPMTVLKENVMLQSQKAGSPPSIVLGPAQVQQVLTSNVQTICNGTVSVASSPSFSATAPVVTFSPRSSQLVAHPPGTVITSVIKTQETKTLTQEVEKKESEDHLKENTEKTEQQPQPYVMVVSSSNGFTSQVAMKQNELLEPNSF
Method in brief: as §1

EHF = target: T5, EHF (Homo sapiens, UniProt Q9NZC4 1-300)
T5 sequence: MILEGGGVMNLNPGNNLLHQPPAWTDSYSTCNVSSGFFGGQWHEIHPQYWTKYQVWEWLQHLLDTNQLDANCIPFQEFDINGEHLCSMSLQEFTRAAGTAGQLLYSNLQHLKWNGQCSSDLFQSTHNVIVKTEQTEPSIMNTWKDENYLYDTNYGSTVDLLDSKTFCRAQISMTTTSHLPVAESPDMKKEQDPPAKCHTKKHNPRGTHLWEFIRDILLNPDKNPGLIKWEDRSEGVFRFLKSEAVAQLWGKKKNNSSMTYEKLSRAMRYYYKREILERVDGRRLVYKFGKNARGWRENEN
Method in brief: as §1

SPI1 = SPI1 (Homo sapiens, UniProt P17947 1-270)
Method in brief: as §1

SPIB = SPIB (Homo sapiens, UniProt Q01892 1-262)
Sequence of SPIB (Q01892 whole entry): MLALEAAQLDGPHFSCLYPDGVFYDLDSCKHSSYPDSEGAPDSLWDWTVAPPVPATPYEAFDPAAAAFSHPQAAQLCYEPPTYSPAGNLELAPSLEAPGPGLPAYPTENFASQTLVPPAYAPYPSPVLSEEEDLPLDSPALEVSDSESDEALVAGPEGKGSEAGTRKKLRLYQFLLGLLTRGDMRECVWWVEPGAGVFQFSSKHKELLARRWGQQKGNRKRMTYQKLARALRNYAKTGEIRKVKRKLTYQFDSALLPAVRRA
Method in brief: as §1

ELK3 = target: T6, ELK3 (Homo sapiens, UniProt P41970 1-407)
T6 sequence: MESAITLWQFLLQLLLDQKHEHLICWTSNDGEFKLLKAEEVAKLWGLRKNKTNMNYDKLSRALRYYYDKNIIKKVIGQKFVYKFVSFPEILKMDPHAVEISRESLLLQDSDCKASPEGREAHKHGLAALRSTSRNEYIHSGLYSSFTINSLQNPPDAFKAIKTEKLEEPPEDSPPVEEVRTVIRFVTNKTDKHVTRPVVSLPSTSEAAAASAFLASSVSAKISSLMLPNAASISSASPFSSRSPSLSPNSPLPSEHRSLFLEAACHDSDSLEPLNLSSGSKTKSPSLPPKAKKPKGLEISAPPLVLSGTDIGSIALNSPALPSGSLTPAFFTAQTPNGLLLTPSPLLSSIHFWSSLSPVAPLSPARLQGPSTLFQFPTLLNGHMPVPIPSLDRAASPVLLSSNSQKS
Method in brief: as §1

Sequence	binding signal (FLI1)	binding signal (ELK1)	binding signal (GABPA)	binding signal (ERG)	binding signal (ELF1)	binding signal (EHF)	binding signal (SPI1)	binding signal (SPIB)	binding signal (ELK3)
GAAAAA	1.07 fold enrichment (6-mer frequency, TF over GST control)	1.13 fold enrichment (6-mer frequency, TF over GST control)	1.11 fold enrichment (6-mer frequency, TF over GST control)	1.14 fold enrichment (6-mer frequency, TF over GST control)	1.1 fold enrichment (6-mer frequency, TF over GST control)	1.2 fold enrichment (6-mer frequency, TF over GST control)	1.21 fold enrichment (6-mer frequency, TF over GST control)	1.18 fold enrichment (6-mer frequency, TF over GST control)	1.21 fold enrichment (6-mer frequency, TF over GST control)
TCTGAC	1.26 fold enrichment (6-mer frequency, TF over GST control)	1.19 fold enrichment (6-mer frequency, TF over GST control)	1.24 fold enrichment (6-mer frequency, TF over GST control)	1.16 fold enrichment (6-mer frequency, TF over GST control)	1.28 fold enrichment (6-mer frequency, TF over GST control)	1.3 fold enrichment (6-mer frequency, TF over GST control)	1.09 fold enrichment (6-mer frequency, TF over GST control)	1.25 fold enrichment (6-mer frequency, TF over GST control)	1.24 fold enrichment (6-mer frequency, TF over GST control)
TGGTGT	1.28 fold enrichment (6-mer frequency, TF over GST control)	1.18 fold enrichment (6-mer frequency, TF over GST control)	1.35 fold enrichment (6-mer frequency, TF over GST control)	1.33 fold enrichment (6-mer frequency, TF over GST control)	1.33 fold enrichment (6-mer frequency, TF over GST control)	1.31 fold enrichment (6-mer frequency, TF over GST control)	1.23 fold enrichment (6-mer frequency, TF over GST control)	1.18 fold enrichment (6-mer frequency, TF over GST control)	1.4 fold enrichment (6-mer frequency, TF over GST control)
ACCGCT	1.09 fold enrichment (6-mer frequency, TF over GST control)	1.12 fold enrichment (6-mer frequency, TF over GST control)	1.14 fold enrichment (6-mer frequency, TF over GST control)	1.1 fold enrichment (6-mer frequency, TF over GST control)	1.07 fold enrichment (6-mer frequency, TF over GST control)	1.09 fold enrichment (6-mer frequency, TF over GST control)	1.03 fold enrichment (6-mer frequency, TF over GST control)	1.15 fold enrichment (6-mer frequency, TF over GST control)	1.05 fold enrichment (6-mer frequency, TF over GST control)
CCTACC	1.21 fold enrichment (6-mer frequency, TF over GST control)	1.37 fold enrichment (6-mer frequency, TF over GST control)	1.39 fold enrichment (6-mer frequency, TF over GST control)	1.29 fold enrichment (6-mer frequency, TF over GST control)	1.28 fold enrichment (6-mer frequency, TF over GST control)	1.33 fold enrichment (6-mer frequency, TF over GST control)	1.31 fold enrichment (6-mer frequency, TF over GST control)	1.38 fold enrichment (6-mer frequency, TF over GST control)	1.27 fold enrichment (6-mer frequency, TF over GST control)
CAACCA	1.15 fold enrichment (6-mer frequency, TF over GST control)	1.15 fold enrichment (6-mer frequency, TF over GST control)	1.12 fold enrichment (6-mer frequency, TF over GST control)	1.03 fold enrichment (6-mer frequency, TF over GST control)	1.15 fold enrichment (6-mer frequency, TF over GST control)	1.13 fold enrichment (6-mer frequency, TF over GST control)	1.11 fold enrichment (6-mer frequency, TF over GST control)	1.06 fold enrichment (6-mer frequency, TF over GST control)	1.18 fold enrichment (6-mer frequency, TF over GST control)
CACACT	1.18 fold enrichment (6-mer frequency, TF over GST control)	1.11 fold enrichment (6-mer frequency, TF over GST control)	1.17 fold enrichment (6-mer frequency, TF over GST control)	1.18 fold enrichment (6-mer frequency, TF over GST control)	1.21 fold enrichment (6-mer frequency, TF over GST control)	1.2 fold enrichment (6-mer frequency, TF over GST control)	1.16 fold enrichment (6-mer frequency, TF over GST control)	1.14 fold enrichment (6-mer frequency, TF over GST control)	1.24 fold enrichment (6-mer frequency, TF over GST control)
